Source: PubChem BioAssay (National Center for Advancing Translational Sciences (NCATS))
S-ASM inh – Inhibitors of Secretory Acid Sphingomyelinase (S-ASM): qHTS. 0.006% of 340,000 active. Sphingomyelin phosphodiesterase (Homo sapiens), P17405. Potency, µM (top dose mostly 57.5 µM), for inactives: at the highest dose activity change, negative = inhibition, actives largely listed as inhibitors. placental ASM, HMU-PC fluorogenic substrate, 60 min
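HMU-PC0 cleavage (9 uM final) by human placental ASM, 60 min at 37 °C following 10 min compound exposure at RT; stopped at pH 10, fluorescence Ex 386/Em 447 nm.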
Pin1 inhibitor – qHTS Assay to Find Inhibitors of Pin1; AID 504891, 2011; Potency, µM (series often up to 115 µM), without a hit: top-dose activity, negative = inhibition, most hits filed as inhibitors; Pin1 FP peptide displacement, HiFluor488, 10 min; Peptidyl-prolyl cis-trans isomerase NIMA-interacting 1 (Homo sapiens), Q13526; 0.009% of 390,000 active; active = well fitted inhibition curve with a large enough effect in the polarisation, with a control signal flat, not every such curve was filed as active; inconclusive = small, poorly fitted or top-dose-only effect, or effect the other way, or a change in a side signal; inactive = no such curve, though single readings can be large or run the other way; the % refers to the polarisation; also: % is scaled to controls: 0 for no effect and ±100 for the full control effect
Target sequence (Q13526 whole entry, looked up): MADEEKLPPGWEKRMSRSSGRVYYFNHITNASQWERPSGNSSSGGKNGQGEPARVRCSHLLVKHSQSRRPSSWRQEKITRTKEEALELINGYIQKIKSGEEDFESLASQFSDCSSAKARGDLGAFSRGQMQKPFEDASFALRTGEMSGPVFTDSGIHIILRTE
Tb PFK inh – qHTS Assay to Find Inhibitors of T. brucei phosphofructokinase | T. brucei PFK, ADP-Glo luminescence | 0.17% of 330,000 active | Potency, µM (doses to about 57.5 µM), for inactives: at the highest dose activity, negative = inhibition, actives largely listed as inhibitors;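 also: 0% = uninhibited 1x PFK enzyme wells and -100% = no-enzyme wells; nearly all actives have a fitted effect of over 60% in size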
Target sequence (O15648 whole entry, looked up): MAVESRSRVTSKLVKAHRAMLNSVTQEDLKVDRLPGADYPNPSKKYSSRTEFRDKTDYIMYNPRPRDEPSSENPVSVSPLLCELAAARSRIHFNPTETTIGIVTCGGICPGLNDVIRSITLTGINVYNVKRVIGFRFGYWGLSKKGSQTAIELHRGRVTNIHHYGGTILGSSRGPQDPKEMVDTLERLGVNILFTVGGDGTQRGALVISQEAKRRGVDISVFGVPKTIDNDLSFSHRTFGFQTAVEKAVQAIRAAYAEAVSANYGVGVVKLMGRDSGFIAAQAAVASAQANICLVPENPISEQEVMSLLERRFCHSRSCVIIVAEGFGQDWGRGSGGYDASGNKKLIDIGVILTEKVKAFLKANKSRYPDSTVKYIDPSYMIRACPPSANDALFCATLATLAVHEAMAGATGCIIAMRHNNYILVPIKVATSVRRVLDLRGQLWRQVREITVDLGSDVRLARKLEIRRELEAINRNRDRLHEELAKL
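ADP-Glo luminescence quantified ADP after 45 min at room temperature, with 1.25 nM T. brucei PFK, 0.1 mM ATP and 0.5 mM fructose-6-phosphate in pH 8.0 TEA buffer. qHTS titrations up to 57 µM; curves classified by quality.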
TDP1 inh – qHTS Assay for Inhibitors of Tyrosyl-DNA Phosphodiesterase (TDP1); recombinant TDP1, AlphaScreen DNA substrate cleavage; Potency, µM (highest dose often 130 µM), for inactives: top-dose activity change, negative = inhibition, most hits filed as inhibitors; 0.28% of 350,000 active; AID 485290, 2010; also: % is scaled to controls: 0 for no effect and ±100 for the full control effect; nearly all actives have a fitted effect of over 40% in size
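AlphaScreen read-out: signal falls as enzyme removes the 3' tyrosine-FITC from a 5'-biotinylated DNA oligo (15 nM, 5 min, RT). Enzyme was E. coli-made recombinant Tdp1 at 1 nM, exposed to compound for 15 min beforehand; beads 10 ug/ml, 10 min.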
VDR inhibitor – Inhibitors of the vitamin D receptor (VDR): qHTS; Vitamin D3 receptor (Homo sapiens), P11473; VDR-SRC2-3 peptide fluorescence polarization, 2 h; Potency, µM, without a hit: max response, negative = inhibition, most hits filed as inhibitors; 0.93% of 400,000 active; AID 504847, 2011; also: % is scaled to controls: 0 for no effect and ±100 for the full control effect
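Measured by FP: displacement of SRC2-3 coactivator peptide from VDR by library compounds, following a two-hour ambient incubation.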
PLK1 PBD block – qHTS for Inhibitors of PLK1-PDB (polo-like kinase 1 - polo-box domain): Primary Screen. Plk1 PBD binding of FITC phosphopeptide, fluorescence polarization. Serine/threonine-protein kinase PLK1 (Homo sapiens), P53350. Potency, µM, for inactives: max response, negative = inhibition, actives largely listed as inhibitors. 2.8% of 360,000 active; also: series mostly up to about 57 µM; % is scaled to controls: 0 for no effect and ±100 for the full control effect; nearly all actives have a fitted effect of over 65% in size
The depositor's hits bear a star; ! = not active in a repeat; [ ] = another dose, or the depositor's remark. A selection: hits, their analogues and other compounds. The true share with any hit is near 3.1%. Unless noted, calls follow the shape of the dose curve; as a rule, active = well fitted curve in the direction sought with a large enough effect; inconclusive = small, poorly fitted or top-dose-only effect, or another doubt; inactive = no such curve, though single readings can be large; an effect the other way counts as inactive or inconclusive. Potency is read from the fitted curve at half-maximal effect.

What do the screens show for `CCN1C(=O)/C(=C/c2ccc(N(CC)CC)cc2OC)C(=O)NC1=S`?
S-ASM inh: 6%; Pin1 inhibitor: inconclusive; Tb PFK inh: 1%; TDP1 inh: 1%; VDR inhibitor: inconclusive; PLK1 PBD block: 1.1µM*

What do the screens show for `Clc1cccc(CNCCc2ccc3c(c2)OCO3)c1`?
S-ASM inh: -1%; Pin1 inhibitor: -6%; Tb PFK inh: -21%; VDR inhibitor: -2%; PLK1 PBD block: -6%

What do the screens show for `COc1ccccc1/C=C1\C(=O)NC(=S)N(c2ccccc2)C1=O`?
S-ASM inh: -1%; Pin1 inhibitor: 3%; Tb PFK inh: -4%; VDR inhibitor: 50µM*; PLK1 PBD block: 15µM*

How did C=CC(=O)OCC(C)C do in these assays?
TDP1 inh: 6%

How did O=c1[nH]c(=S)[nH]c(O)c1N=Nc1ccc(SC(F)F)cc1 do in these assays?
S-ASM inh: -16%; Pin1 inhibitor: inconclusive; Tb PFK inh: 0%; TDP1 inh: 3%; VDR inhibitor: -6%; PLK1 PBD block: 11µM*

What do the screens show for `CC(=O)c1ccc2c(c1)C1C(Cl)C(Sc3ccccc3[N+](=O)[O-])CC1C(C(=O)O)N2` (centres undefined)?
S-ASM inh: 1%; Pin1 inhibitor: inconclusive; Tb PFK inh: 12%; TDP1 inh: -5%; VDR inhibitor: -1%; PLK1 PBD block: 27µM*

How did COc1cc2c3cc1Oc1cc(ccc1O)C[C@@H]1c4c(cc(OC)c(O)c4Oc4cccc(c4)C[C@H]3N(C)CC2)CC[N+]1(C)C do in these assays?
TDP1 inh: 5%[21 µM]; VDR inhibitor: 1%

What do the screens show for `CCC1COC(Cn2cncn2)(c2ccc(Cl)cc2Cl)O1` (centres undefined)?
TDP1 inh: 4%; VDR inhibitor: -13%

How did Cc1nn(C2CCOC(C)(C)C2)c2c1C(c1ccc(OC(C)C)cc1)SCC(=O)N2 (centres undefined) do in these assays?
S-ASM inh: 0%; Pin1 inhibitor: 9%; Tb PFK inh: 2%; TDP1 inh: 6%; VDR inhibitor: 79µM*; PLK1 PBD block: -19%

What do the screens show for `O=C(NC1CCCCC1)Oc1cc2oc(=O)sc2cc1Cl`?
S-ASM inh: 2%; Pin1 inhibitor: -8%; Tb PFK inh: 8%; TDP1 inh: -5%; VDR inhibitor: 32µM*; PLK1 PBD block: 2.7µM*

What do the screens show for `O=c1c(O)c(-c2ccc(O)c(O)c2)oc2c(O)c(O)cc(O)c12`?
TDP1 inh: -7%[56.1 µM]; VDR inhibitor: 25µM*

How did O=C(O)c1cccc2c1NC(C(=O)O)C1CC(Sc3ccccc3[N+](=O)[O-])C(Cl)C21 (centres undefined) do in these assays?
S-ASM inh: 31%; Tb PFK inh: inconclusive; VDR inhibitor: -68%; PLK1 PBD block: 8.4µM*

What do the screens show for `O=C1NC(=S)NC(=O)C1Cc1ccccc1`?
S-ASM inh: 6%; Pin1 inhibitor: -6%; VDR inhibitor: inconclusive; PLK1 PBD block: inconclusive

Results for O=C(Nc1cccc(F)c1)N1CC2(CCNCC2)C1 ?
VDR inhibitor: 40µM*

Results for c1cncc(CNCCc2ccc3c(c2)OCO3)c1 ?
S-ASM inh: -1%; Pin1 inhibitor: 3%; Tb PFK inh: -2%; TDP1 inh: 4%; VDR inhibitor: -18%; PLK1 PBD block: -2%

What do the screens show for `CCCCC/C=C\C/C=C\C/C=C\C/C=C\CCCC(=O)NCCCl`?
TDP1 inh: inconclusive; VDR inhibitor: 27%

Results for O=C1NC(=O)N(Cc2ccccc2)C(=O)/C1=C/c1cnn(-c2ccccc2)c1 ?
Tb PFK inh: inconclusive; TDP1 inh: -3%

What do the screens show for `Cc1cccc(N2C(=O)NC(=O)/C(=C\c3cnc(-c4ccccc4)nc3)C2=O)c1`?
S-ASM inh: -3%; Pin1 inhibitor: inconclusive; Tb PFK inh: 0%; TDP1 inh: 2%; VDR inhibitor: 50µM*; PLK1 PBD block: 6µM*

Results for Oc1ccc2c3c1O[C@H]1c4c(c5ccccc5n4Cc4ccccc4)C[C@@]4(O)C(C2)N(CC2CC2)CC[C@]314 ?
TDP1 inh: 17%; VDR inhibitor: inconclusive

Results for NS(=O)(=O)c1ccc(CNC(=O)COc2ccc3c4c(c(=O)oc3c2)CCCC4)cc1 ?
S-ASM inh: -2%; Pin1 inhibitor: 86%; Tb PFK inh: 0%; TDP1 inh: -15%; VDR inhibitor: -23%; PLK1 PBD block: 24µM*

Results for Cc1ccc(NC(=O)CN2C(=O)CN=C(c3ccccc3)c3cc(Cl)ccc32)cc1 ?
S-ASM inh: -23%; Pin1 inhibitor: inconclusive; Tb PFK inh: 4%; TDP1 inh: -6%; VDR inhibitor: -9%; PLK1 PBD block: -15%

Results for CC(=O)OC1CC2C(C)(C)C(O)C=C[C@@]2(C)C2CC[C@]3(C)C(=CC(=O)OC3c3ccoc3)[C@]12C (some centres undefined) ?
TDP1 inh: 5%; VDR inhibitor: 25µM*

What do the screens show for `COC(=O)C(O)(c1ccc(NC(=S)NC(=O)c2ccc(Cl)cc2Cl)cc1)C(F)(F)F` (centres undefined)?
S-ASM inh: -15%; Pin1 inhibitor: -1%; Tb PFK inh: 0%; TDP1 inh: 5%; VDR inhibitor: 10%; PLK1 PBD block: -3%

What do the screens show for `CCCCOC(=O)N(C)SN(C)C(=O)Oc1cccc2c1OC(C)(C)C2`?
TDP1 inh: -4%; VDR inhibitor: 3.2µM*

What do the screens show for `CC(=O)CC(c1ccccc1)c1c(O)c2cc(O)ccc2oc1=O` (centres undefined)?
TDP1 inh: 2%; VDR inhibitor: -3%

Results for COC(=O)[C@@H]1C[C@H]2CC[C@H](O)C[C@H]2N1CC1CC1 ?
TDP1 inh: 0%

What do the screens show for `O=C1CCCC2[C@@H]3CCCN4CCC[C@@H](CN12)C34` (some centres undefined)?
TDP1 inh: 14%[56.1 µM]; VDR inhibitor: 3%

What do the screens show for `CCCSP(=S)(OCC)Oc1ccc(Cl)cc1Cl` (centres undefined)?
TDP1 inh: 13%; VDR inhibitor: 7.1µM*

How did O=[N+]([O-])/C=C/c1c(Cl)cccc1Cl do in these assays?
S-ASM inh: 1%; Pin1 inhibitor: -3%; VDR inhibitor: 20µM*; PLK1 PBD block: 2.7µM*

What do the screens show for `CCN1C(=O)NC(=O)/C(=C/c2cc(C)n(-c3sc(C)c(C)c3C#N)c2C)C1=O`?
S-ASM inh: -6%; Pin1 inhibitor: inconclusive; Tb PFK inh: inconclusive; TDP1 inh: 8%; VDR inhibitor: inconclusive; PLK1 PBD block: 2.1µM*

What do the screens show for `Nc1cc2nc3ccccc3nc2cc1N`?
S-ASM inh: -3%; Pin1 inhibitor: inconclusive; Tb PFK inh: -11%; TDP1 inh: 5%; VDR inhibitor: 3%; PLK1 PBD block: 6.7µM*
